Reference: PubChem BioAssay
Values without a mark were called inactive. Calls of active or inactive are those of the source. Cut-off read from the data, not from the text of the source, unless noted: active = inhibition above about 28%; inactive = the rest.

System: not listed separately
Test: StAR promoter reporter inhibitors, counter-screen for LRH-1 inverse agonist project, cell-based, luminescence, high throughput (AID 651611)
Settings: StAR promoter luciferase reporter counterscreen, at 3.6 µM, hits give high values

| SMILES | inhibition |
| --- | --- |
| C[C@@H]1CN([C@@H](C)CO)S(=O)(=O)c2ccc(-c3ccc(C#N)cc3)cc2O[C@@H]1CN(C)Cc1ccccn1 | 24.5% |
| Cc1onc(-c2ccccc2Cl)c1-c1nc(-c2ccncc2)no1 | 7.38% |
| Cc1cc(C(=O)CSc2nnnn2C)c(C)n1CCc1ccc(F)cc1 | 5.26% |
| Cc1cc(=O)oc2cc(O)cc(OCc3ccccc3)c12 | 26% |
| Clc1ccc(Cn2ncc3c(NCc4ccccc4)ncnc32)cc1 | 43.3% (active) |
| NC(=S)N/N=C/c1ccc(-c2ccc([N+](=O)[O-])cc2)o1 | -7.04% |
| COc1cc2c(cc1OC)-c1c(OC)c(OC)cc3ccnc(c13)C2=O | 41.2% (active) |
| COc1ccc(NC(=O)CSc2nnc3ccc(-c4cccnc4)nn23)cc1OC | 7.32% |
| O=Cc1ccc(N2CCCCCC2)cc1 | 3.14% |
| CC1(c2ccc3ccccc3c2)NC(=O)N(CC(=O)N2CCN(Cc3ccc(C#N)cc3)CC2)C1=O (stereo not given) | 32.1% (active) |
| CCOC(=O)c1ccc(N=Cc2cnc(N)nc2N)cc1 | -7.89% |
| O=C(CSc1ncccc1-c1nc2ccccc2[nH]1)Nc1ccc2c(c1)OCCO2 | -8.79% |
| CCOc1ccc(CCNC(=O)COC(=O)c2ccc(F)c(S(=O)(=O)N3CCOCC3)c2)cc1OCC | 10.3% |
| CCOc1cc(/C=N/Nc2nnc(C)n2N)ccc1O | -6% |
| COC(=O)c1ccc(NC(=O)CN2CCN(S(=O)(=O)c3cc(Cl)ccc3OC)CC2)cc1 | 9.56% |
| O=C(O)c1c[nH]c2c([N+](=O)[O-])cccc2c1=O | 10.4% |
| Cc1cc(/C=N/n2cnnc2)c(C)n1-c1ccc(OCc2ccc(Cl)cc2)cc1 | -11% |
| Cc1onc(-c2c(F)cccc2Cl)c1C(=O)c1ccc(F)cc1 | 2% |
| Cc1[nH][nH]c(=O)c1N=Nc1ccc(S(N)(=O)=O)cc1 | 20.7% |
| CCOc1cc(/C=C2\C(=N)N3N=C(C)SC3=NC2=O)ccc1OCCOc1cccc(OC)c1 | 10% |

| SMILES | inhibition |
| --- | --- |
| O=C(N/N=C/c1ccc([N+](=O)[O-])s1)C(O)c1ccccc1 (stereo not given) | 25.9% |
| O=C(C(Cl)c1ccccc1)N1CCOCC1 (stereo not given) | 5.9% |
| COCCn1c(SCC(=O)Nc2ccc(C(C)=O)cc2)nnc1-c1ccco1 | 14.8% |
| CC(=O)Oc1ccc2oc(=O)c3c(c2c1)CCCN3C(=O)CN1CCN(c2ncccn2)CC1 | 12.8% |
| CC(=O)c1ccc(OC(C)C(=O)OCC(=O)NCCc2ccccc2)cc1 (stereo not given) | -2.97% |
| CCCn1c2c(c(=N)c3c1CCC3)CCCC2 | 4.81% |
| C/C(=N\NC(N)=S)C1(C)CCCCC1 | 20.6% |
| Cc1ccc(NC(=O)CSc2nnc(CCCCCNC(=O)OC(C)(C)C)o2)c(C)c1 | 12.2% |
| COc1cc(C(=O)NC2CCN(C)CC2)ccc1Nc1ncc2c(n1)N(CCc1ccccc1)CCC(=O)N2C | 63.2% (active) |
| C#Cc1cccc(Nc2nc(NCCOC)nc3ccsc23)c1 | 26.9% |
| Cc1nn(Cc2ccc(Cl)cc2)c(C)c1NC(=O)c1cc(C(C)C)on1 | 16.2% |
| CC(=O)N1CCN(c2ccc(Oc3ccc([N+](=O)[O-])c(C(F)(F)F)c3)cc2)CC1 | 30.3% (active) |
| Cc1nnc(SCC(=O)Nc2ccc(Br)cc2)n(N)c1=O | 6.5% |
| C/C(=N\Nc1nc(C)c(C)s1)c1ccc([N+](=O)[O-])cc1 | -12.6% |
| O=C(CN1C(=O)NC2(CCCCC2)C1=O)NCCc1c[nH]c2ccccc12 | 10.1% |
| Cc1ccc(-n2nc(C)c(NC(=O)CCl)c2C)cc1C | 57.9% (active) |
| CC(=O)Oc1ccc(-c2ccc(C(=O)Nc3cccc(S(=O)(=O)N4CCOCC4)c3)cc2)cc1 | 25.5% |
| Cc1cc2oc(=O)cc(C)c2cc1NC(=O)CCl | 32.9% (active) |
| O=C(OCC(=O)N1CCN(C(=O)COC(=O)c2ccc(O)cc2O)CC1)c1ccc(O)cc1O | 14.4% |
| CC1(C)CC(=O)C=C(c2cccs2)C1 | 0.35% |

Biological target: Nuclear receptor subfamily 5 group A member 2 (Homo sapiens) (UniProt O00482)
Test: LRH-1 (NR5A2) inverse agonists, retest, confirmation, cell-based, luminescence (AID 651613; in the data active = inhibition above about 42%;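 note: HEK293T cells co-transfected with LRH-1 and StAR promoter luciferase reporter; 0% = vehicle wells and 100% = parental cells lacking receptor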)
Settings: cell-based LRH-1 luciferase reporter, inverse agonism; at 3.6 µM; hits give high values

Nuclear receptor subfamily 5 group A member 2 (Homo sapiens), sequence (O00482 whole entry, looked up): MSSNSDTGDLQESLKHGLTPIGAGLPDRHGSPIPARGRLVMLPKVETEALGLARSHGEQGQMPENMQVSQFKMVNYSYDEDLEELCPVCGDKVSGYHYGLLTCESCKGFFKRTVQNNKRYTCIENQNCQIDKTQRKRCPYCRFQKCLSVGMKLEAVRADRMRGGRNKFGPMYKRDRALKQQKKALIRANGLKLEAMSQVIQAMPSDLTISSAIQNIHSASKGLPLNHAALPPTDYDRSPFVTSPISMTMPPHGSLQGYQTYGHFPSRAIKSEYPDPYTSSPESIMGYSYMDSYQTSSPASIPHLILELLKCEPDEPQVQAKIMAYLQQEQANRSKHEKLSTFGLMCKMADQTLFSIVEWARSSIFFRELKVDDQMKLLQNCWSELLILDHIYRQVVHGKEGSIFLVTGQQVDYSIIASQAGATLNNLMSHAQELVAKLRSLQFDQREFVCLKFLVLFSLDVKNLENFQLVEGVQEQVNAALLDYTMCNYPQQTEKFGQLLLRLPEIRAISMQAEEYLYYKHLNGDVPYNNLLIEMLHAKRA

| SMILES | inhibition |
| --- | --- |
| C[C@@H]1CN([C@@H](C)CO)S(=O)(=O)c2ccc(-c3ccc(C#N)cc3)cc2O[C@@H]1CN(C)Cc1ccccn1 | 51.8% (active) |
| Cc1onc(-c2ccccc2Cl)c1-c1nc(-c2ccncc2)no1 | 58.1% (active) |
| Cc1cc(C(=O)CSc2nnnn2C)c(C)n1CCc1ccc(F)cc1 | 49.4% (active) |
| Cc1cc(=O)oc2cc(O)cc(OCc3ccccc3)c12 | 51.7% (active) |
| Clc1ccc(Cn2ncc3c(NCc4ccccc4)ncnc32)cc1 | 59.4% (active) |
| NC(=S)N/N=C/c1ccc(-c2ccc([N+](=O)[O-])cc2)o1 | 52.5% (active) |
| COc1cc2c(cc1OC)-c1c(OC)c(OC)cc3ccnc(c13)C2=O | 68.4% (active) |
| COc1ccc(NC(=O)CSc2nnc3ccc(-c4cccnc4)nn23)cc1OC | 42.1% (active) |
| O=Cc1ccc(N2CCCCCC2)cc1 | 57.1% (active) |
| CC1(c2ccc3ccccc3c2)NC(=O)N(CC(=O)N2CCN(Cc3ccc(C#N)cc3)CC2)C1=O (stereo not given) | 66.1% (active) |
| CCOC(=O)c1ccc(N=Cc2cnc(N)nc2N)cc1 | -2.86% |
| O=C(CSc1ncccc1-c1nc2ccccc2[nH]1)Nc1ccc2c(c1)OCCO2 | -2.1% |
| CCOc1ccc(CCNC(=O)COC(=O)c2ccc(F)c(S(=O)(=O)N3CCOCC3)c2)cc1OCC | 61.8% (active) |
| CCOc1cc(/C=N/Nc2nnc(C)n2N)ccc1O | 18.2% |
| COC(=O)c1ccc(NC(=O)CN2CCN(S(=O)(=O)c3cc(Cl)ccc3OC)CC2)cc1 | 60.3% (active) |
| O=C(O)c1c[nH]c2c([N+](=O)[O-])cccc2c1=O | 35.2% |
| Cc1cc(/C=N/n2cnnc2)c(C)n1-c1ccc(OCc2ccc(Cl)cc2)cc1 | 27.8% |
| Cc1onc(-c2c(F)cccc2Cl)c1C(=O)c1ccc(F)cc1 | 46.1% (active) |
| Cc1[nH][nH]c(=O)c1N=Nc1ccc(S(N)(=O)=O)cc1 | 52.1% (active) |
| CCOc1cc(/C=C2\C(=N)N3N=C(C)SC3=NC2=O)ccc1OCCOc1cccc(OC)c1 | 39.7% |

| SMILES | inhibition |
| --- | --- |
| O=C(N/N=C/c1ccc([N+](=O)[O-])s1)C(O)c1ccccc1 (stereo not given) | 46.7% (active) |
| O=C(C(Cl)c1ccccc1)N1CCOCC1 (stereo not given) | 56.5% (active) |
| COCCn1c(SCC(=O)Nc2ccc(C(C)=O)cc2)nnc1-c1ccco1 | 43.4% (active) |
| CC(=O)Oc1ccc2oc(=O)c3c(c2c1)CCCN3C(=O)CN1CCN(c2ncccn2)CC1 | 58% (active) |
| CC(=O)c1ccc(OC(C)C(=O)OCC(=O)NCCc2ccccc2)cc1 (stereo not given) | 47.1% (active) |
| CCCn1c2c(c(=N)c3c1CCC3)CCCC2 | 61.8% (active) |
| C/C(=N\NC(N)=S)C1(C)CCCCC1 | 57.1% (active) |
| Cc1ccc(NC(=O)CSc2nnc(CCCCCNC(=O)OC(C)(C)C)o2)c(C)c1 | 47.9% (active) |
| COc1cc(C(=O)NC2CCN(C)CC2)ccc1Nc1ncc2c(n1)N(CCc1ccccc1)CCC(=O)N2C | 54.8% (active) |
| C#Cc1cccc(Nc2nc(NCCOC)nc3ccsc23)c1 | 47.1% (active) |
| Cc1nn(Cc2ccc(Cl)cc2)c(C)c1NC(=O)c1cc(C(C)C)on1 | 44.9% (active) |
| CC(=O)N1CCN(c2ccc(Oc3ccc([N+](=O)[O-])c(C(F)(F)F)c3)cc2)CC1 | 68.3% (active) |
| Cc1nnc(SCC(=O)Nc2ccc(Br)cc2)n(N)c1=O | 44.3% (active) |
| C/C(=N\Nc1nc(C)c(C)s1)c1ccc([N+](=O)[O-])cc1 | 49.1% (active) |
| O=C(CN1C(=O)NC2(CCCCC2)C1=O)NCCc1c[nH]c2ccccc12 | 47.8% (active) |
| Cc1ccc(-n2nc(C)c(NC(=O)CCl)c2C)cc1C | 66.8% (active) |
| CC(=O)Oc1ccc(-c2ccc(C(=O)Nc3cccc(S(=O)(=O)N4CCOCC4)c3)cc2)cc1 | 35.1% |
| Cc1cc2oc(=O)cc(C)c2cc1NC(=O)CCl | 58.9% (active) |
| O=C(OCC(=O)N1CCN(C(=O)COC(=O)c2ccc(O)cc2O)CC1)c1ccc(O)cc1O | 61% (active) |
| CC1(C)CC(=O)C=C(c2cccs2)C1 | 47.2% (active) |
